This is an account of results in PubChem BioAssay AID741 (SRMLSC, 2007).

The term viability denotes a read-out of living cells in per cent, often relative to untreated cells.

Records with an inconclusive call do not appear. Active and inactive are the calls of the source. Rule as the data show it: active = toxicity enhancement factor above about 0.054; inconclusive = between about 0.00067 and that limit; inactive = weaker than that.

The experiment is described as follows: MRP-overexpressing cell chemosensitization – dose response (AID 741). Particulars: MRP-overexpressing cells, viability with/without cytotoxic drug; slope difference: measured here: slope difference tox minus reversal, stronger effect = higher value; toxicity enhancement factor: stronger effect = higher value; viability: measured here: viability series, compound alone, at 10 µM, stronger effect = lower value.
Consider `COC(=O)Nc1ccc(S(=O)(=O)Nc2cccc3ccccc23)cc1`, for which the toxicity enhancement factor was -0.0003 (inactive), the viability came out at 77.7% and the slope difference was -0.0221.

With `CC(=O)Nc1ccc(S(=O)(=O)NCCC(=O)NCCc2ccc(F)cc2)cc1`, the slope difference amounted to 0.0009, the viability came to 87.3% and the toxicity enhancement factor is 0 (inactive).

With `O=C1CCCC2=C1C(c1cccs1)n1nc(SCc3ccccc3F)nc1N2` (configuration not stated), the toxicity enhancement factor is 0.0631 (active), the slope difference was determined as 2.51 and the viability was found to be 69.6%.

`COC(=O)Nc1ccc(S(=O)(=O)Nc2ccc(O)cc2)cc1`: the slope difference is -0.156, the viability was 90.5% and the toxicity enhancement factor was -0.0016 (inactive).

For the molecule `CC(C(=O)O)c1ccc(-c2ccccc2)c(F)c1` (configuration not stated), the slope difference is -0.412, the viability is 89% and the toxicity enhancement factor is -0.0042 (inactive).

Take `CCn1c(N)c(C(=O)N2CCOCC2)sc1=S`: the viability was determined as 101%, the toxicity enhancement factor is -0.0052 (inactive) and the slope difference was -0.557.

Turning to `CCCc1cc(Nc2c(C)n(C)n(-c3ccccc3)c2=O)n2c(nc3ccccc32)c1C#N`, the slope difference was 4.27, the toxicity enhancement factor was 0.0896 (active) and the viability was 97.6%.

In the case of `O=c1[nH]c2ccc(Br)cc2c(-c2ccccc2)c1N1CCOCC1`, the toxicity enhancement factor was 0.0679 (active), the viability worked out at 74.8% and the slope difference came to 2.74.

`COCC(C)OC(=O)C(C#N)c1nc2ccccc2nc1N1CCN(Cc2ccccc2)CC1` (configuration not stated): the toxicity enhancement factor was -0.0013 (inactive), the slope difference is -0.109 and the viability is 89.3%.

Turning to `O=C(O)Cc1ccc(-c2ccccc2)cc1`, the viability came out at 99.6%, the slope difference is -0.343 and the toxicity enhancement factor is -0.0033 (inactive).

In the case of `CC1CN(c2nc3ccccn3c(=O)c2/C=C(\C#N)S(=O)(=O)c2ccccc2)CC(C)O1` (configuration not stated), the viability is 93.3%, the toxicity enhancement factor is 0.0581 (active) and the slope difference turned out to be 3.36.

Regarding `CCOC(=O)c1c(C)[nH]c(N=Nc2ccc(C)cc2)c1C`, the slope difference was -0.597, the viability was determined as 98.7% and the toxicity enhancement factor was -0.006 (inactive).

Turning to `CC(C)(C)C(=O)[C@@H]1[C@@H]2C(=O)N(C3CCCCC3)C(=O)[C@@H]2[C@H]2c3ccccc3C=CN12`, the viability worked out at 85.2%, the slope difference is 2.83 and the toxicity enhancement factor was 0.061 (active).

`CC1(C)CC(=O)C2=C(C1)N(c1cccc(O)c1)C1=C(C2)C(=O)CC(C)(C)C1`: the slope difference stood at 3.34, the viability worked out at 87.2% and the toxicity enhancement factor was 0.0743 (active).

Turning to `CC(C(=O)O)c1ccc(N2Cc3ccccc3C2=O)cc1` (configuration not stated), the slope difference was -0.182, the viability stood at 98.6% and the toxicity enhancement factor was -0.0019 (inactive).

`Cc1cccc2cc(CN(Cc3nnnn3Cc3ccco3)C3CCCC3)c3nnnn3c12`: the slope difference was -1.43, the toxicity enhancement factor is -0.027 (inactive) and the viability turned out to be 51.1%.

As for `COc1ccccc1Nc1nc(N)nc(CN2CCOCC2)n1`, the viability stood at 98.2%, the slope difference is -0.589 and the toxicity enhancement factor is -0.0058 (inactive).

`COc1ccc2cc(C(c3nnnn3C(C)(C)C)N3CCc4ccccc4C3)c(=O)[nH]c2c1` (configuration not stated): the slope difference is -0.322, the toxicity enhancement factor is -0.0045 (inactive) and the viability is 76.3%.

With `CC1=NN(C(N)=S)C(=O)C1N=Nc1ccccc1C` (configuration not stated), the viability was 92.1%, the toxicity enhancement factor was -0.0057 (inactive) and the slope difference was -0.556.

As for `Cc1ccc(N2C(N)=C(C#N)C(c3cccnc3)C3=C2CCCC3=O)cc1` (configuration not stated), the slope difference was 2.44, the viability amounted to 62.7% and the toxicity enhancement factor was 0.0726 (active).

For the molecule `Cc1cccc2cc(CN(Cc3nnnn3C3CCCCC3)C3CCCC3)c3nnnn3c12`, the slope difference was 3.91, the toxicity enhancement factor was 0.117 (active) and the viability was found to be 74.2%.

For `CC1(C)CC(=O)C2=C(C1)N(c1ccccc1)C(N)=C(C#N)C2c1cccnc1` (configuration not stated), the viability worked out at 60%, the slope difference was 2.68 and the toxicity enhancement factor is 0.105 (active).

For the molecule `CCCCNc1c2c3c(cccc3n(C)c1=O)C(=O)c1ccccc1-2`, the toxicity enhancement factor was -0.0634 (inactive), the slope difference is -4.84 and the viability was 32.4%.

For `O=C1Nc2cc(C(=O)N3CCN(Cc4ccccc4)CC3)ccc2SC1N1CCOCC1` (configuration not stated), the slope difference is -0.0531, the viability stood at 83.2% and the toxicity enhancement factor is -0.0007 (inactive).

Take `Cc1ccc(Cn2c(N3CCCCCC3)nc3c2c(=O)[nH]c(=O)n3C)cc1`: the viability stood at 88.2%, the slope difference is -0.91 and the toxicity enhancement factor was -0.0097 (inactive).

`CS(=O)(=O)Nc1ccc([N+](=O)[O-])cc1Oc1ccccc1`: the viability stood at 97.8%, the slope difference was -0.667 and the toxicity enhancement factor was -0.0071 (inactive).

As for `CCOC(=O)/C(C#N)=C/c1cc(C)n(-c2ccc(C)cc2)c1C`, the viability came out at 63.7%, the slope difference was -0.0151 and the toxicity enhancement factor was -0.0003 (inactive).

Turning to `CCCCC1C(=O)N(c2ccccc2)N(c2ccccc2)C1=O`, the toxicity enhancement factor is -0.0047 (inactive), the viability stood at 101% and the slope difference is -0.496.

With `CC(C(=O)O)c1cccc(C(=O)c2ccccc2)c1` (configuration not stated), the viability was found to be 92.4%, the slope difference was -1.03 and the toxicity enhancement factor is -0.0105 (inactive).

In the case of `CCOc1ccccc1Nc1nc(N)nc(CN(C)C2CCCCC2)n1`, the toxicity enhancement factor was -0.0012 (inactive), the viability is 92.2% and the slope difference was -0.105.

With `Cc1ccc(CN(C(=O)c2ccco2)C(C(=O)NC2CCCC2)c2ccc(N3CCOCC3)cc2)cc1` (configuration not stated), the toxicity enhancement factor was 0.0523 (active), the slope difference came to 2.19 and the viability was 72.9%.

As to `COc1cc(/C=C/C(=O)CC(=O)/C=C/c2ccc(O)c(OC)c2)ccc1O`, the toxicity enhancement factor is -0.0391 (inactive), the slope difference is -2.01 and the viability was determined as 24.1%.

Turning to `COc1ccc2cc([C@H](C)C(=O)O)ccc2c1`, the toxicity enhancement factor is -0.0066 (inactive), the viability was 96.6% and the slope difference was -0.665.

Turning to `CCN(CC)C(=O)CSc1nc2c(sc(=S)n2-c2ccccc2)c(=O)n1Cc1ccco1`, the viability is 87.8%, the toxicity enhancement factor is 0.0846 (active) and the slope difference is 3.95.
